Laboratory results: PubChem BioAssay AID602156 (GNF / Scripps Winzeler lab, 2011)
Among all 5,700 compounds or so, about 280 (4.9%) were called active. The rule behind the calls is not given here. A selection follows.

Assay: Plasmodium liver-stage growth inhibition, dose response, imaging, Malaria Box, P. yoelii, HepG2-A16-CD81EGFP (AID 602156)
Conditions: P. yoelii liver stage in HepG2-A16-CD81EGFP

outcome, inactive:
CC(C)CC(NC(=O)C(=Cc1ccco1)NC(=O)c1ccccc1)C(=O)OCc1ccccc1 (stereo not given), CC(C)CN1CCC(O)(c2ccc3oc(C(=O)Nc4ccc5c(c4)OCO5)cc3c2)CC1, O=C(CSc1nc2ccccc2[nH]1)Nc1ccc2c(c1)OCO2, O=C(Nc1ccc2c(c1)OCO2)c1cc2cc(C3(O)CCN(CCCc4ccccc4)CC3)ccc2o1, Clc1cccc(CSc2nc(Nc3ccc4c(c3)OCO4)c3ccccc3n2)c1, c1ccc2c(NC3CCCC3)nc(Nc3ccc4c(c3)OCO4)nc2c1, CC(C)(C)C1=NN(CC(=O)Nc2ccc3c(c2)OCO3)C(=O)c2cc3ccccc3n2C1, CCCc1ccc(OCCNC(=O)CCNC(=O)Nc2cccc(Cl)c2)cc1, CC(C)CNC(=O)c1ccc(OC2CCN(CC3CCCCC3)CC2)c(Cl)c1, CC(C)CN(CC(=O)Nc1cc(C(C)(C)C)nn1-c1ccccc1)C(=O)c1cc(Cl)cc(Cl)c1, O=C(Nc1ccc(-n2cnnn2)cc1)C1CCN(Cc2ccc(OC(F)F)cc2)CC1, CCC(C)OC(=O)C1=C(C)NC2=C(C(=O)CC(c3ccc(Cl)cc3)C2)C1c1ccccc1F (stereo not given), N#Cc1cc(Oc2ccc(-c3cnc4ccccc4n3)cc2)nc2ccccc12, COc1ccc(C2C(C(=O)Nc3cccc(OC)c3)c3ccccc3C(=O)N2C2CCCCC2)cc1 (stereo not given), CC[n+]1c(C=CC=C2N(C)c3ccccc3C2(C)C)n(-c2ccccc2)c2ccccc21, COc1ccc(NC(=O)NCc2cccn2Cc2ccc(F)cc2)cc1OC, Cn1nc(C(=O)N2CCCCCC2)c2c1CCC(NCC(C)(C)N1CCOCC1)C2 (stereo not given), C=C(Cl)CSc1nnc(CCNC(=O)c2ccc(C)cc2)n1-c1ccc(F)cc1, CCCc1nc2ccc(NC(=O)NCC)cc2c(=O)n1Cc1ccc(-c2ccccc2)cc1, CCc1nc2ccc(NC(=O)c3ccncc3)cc2c(=O)n1Cc1cccc(OC)c1, COc1cc(OC)cc(C(=O)N(CCCC(C)Nc2cc(OC)cc3cccnc23)Cc2ccc(Cl)cc2)c1 (stereo not given), COc1cc(C(=O)C=CNc2ccc(N(C)C)cc2)cc(OC)c1OC, CCC(Cc1cnc2nc(N)nc(N)c2n1)c1ccc(C(=O)N[C@@H](CCC(=O)O)C(=O)O)cc1 (stereo not given in full), CCCCCCc1cc2cc(-c3nc4ccccc4[nH]3)c(=Nc3ccccc3C)oc2cc1O, CC(C)(C)c1nn(-c2ccc(Cl)cc2)c2[nH]c(=O)c(CNCc3ccccc3)cc12, c1ccc2c(NCCNc3c4ccccc4nc4ccccc34)c3ccccc3nc2c1, COc1ccccc1N1CCN(Cc2cc(C(C)C)c(C)cc2O)CC1, N#CN=C(N)c1sc(Nc2ccccc2)nc1N, CC1[C@H]2NC[C@H](C)C[C@]2(O)O[C@@H]2C[C@H]3[C@@H]4CC[C@H]5C[C@@H](N)CC[C@]5(C)C4CC[C@]3(C)[C@@H]12 (stereo not given in full), O=C(Nc1ccc(Cl)c(Cl)c1)Nc1ccc(Cl)c(Cl)c1, N=c1c2c(n(Cc3ccc(Cl)c(Cl)c3)c3c1CCC3)CCCC2, COc1ccc(C2CC(=O)C3=C(C2)NC(C)=C(C(=O)OC2CCCC2)C3c2ccccc2)cc1 (stereo not given), COCCSc1nc2sc3c(c2c(=O)n1-c1ccc(OC)cc1)CCN(C)C3, Cc1ccc2nc3c(c(Nc4ccc(N(C)C)cc4)c2c1)CCC3, Cc1ccc(-c2nc3cc(NC(=O)c4ccc([N+](=O)[O-])o4)ccc3o2)cc1Br, Nc1cc(C(=O)Nc2cccc(C3=NCCN3)c2)ccc1C(=O)Nc1cccc(C2=NCCN2)c1, CCCCCC1CCCc2c1[nH]c1cc(Cl)ccc1c2=O (stereo not given), O=C(NCc1ccccc1)c1cnc(NCCCN2CCCC2)nc1NCCc1ccccc1, CC(C)c1ccc(C=CC(=O)NCc2ccco2)cc1, CCc1c(C)nc(SCC(=O)NNC(C)=O)[nH]c1=O, FC(F)(F)c1cccc(-c2nc3c(s2)CN(C2CCCC2)CC3)c1, Cc1c(/C=C2\SC(=Nc3ccccc3F)N(C3CCCCC3)C2=O)c2ccccc2n1CC(N)=O, Clc1ccc(-c2nc3ncc(Cl)cc3[nH]2)cc1, COc1cccc(-c2ccc(O)c(CN3CCC(C)CC3)c2)n1, Clc1ccc(Nc2nc(NCc3ccco3)c3ccccc3n2)cc1, CCOC(=O)c1sc(NC(=O)CSc2nnc(CNC(=O)COc3ccc(Cl)cc3)n2C)c(C(=O)OCC)c1C, COc1ccc(N=C(C)C2=C(O)c3ccccc3C2=O)c(OC)c1, CN(C)c1ccc(/C=C/C=C/c2cc[n+](C)cc2)cc1, CCCCCCCCCCOC(=O)Cn1c(C)[n+](C)c2ccccc21, COCCn1nnnc1C(c1cc2cc3c(cc2[nH]c1=O)OCCO3)N1CCC(O)CC1 (stereo not given), COc1cc2nc(NCc3ccccn3)n3nc(-c4ccccc4)nc3c2cc1OC, CCN1C(=S)NC2c3cc(C)ccc3OC13CCCC23 (stereo not given), Cc1ccc(NC(=O)CCCCC(=O)Nc2ccc(C)c(Br)c2)cc1Br, C#CC(C)(C)NC(=O)c1ccc(-c2ccc(CC)cc2)cc1, CCC(c1nc2ccccc2c(=O)n1-c1cccc(C)c1)N(Cc1ccccc1)C(=O)Nc1c(C(C)C)cccc1C(C)C (stereo not given), CCC(c1nc2ccccc2c(=O)n1-c1cccc(C)c1)N(CCc1ccccc1)C(=O)Nc1c(C(C)C)cccc1C(C)C (stereo not given), CCCNC(=O)c1ccc(OC2CCN(CC(c3ccccc3)c3ccccc3)CC2)c(OC)c1, COCCNC(=O)c1ccc(OC2CCN(CC(c3ccccc3)c3ccccc3)CC2)c(OC)c1, COc1ccc(SC2CCN(C3CCOCC3)CC2)cc1, CCCCC(CC)C(=O)N(C)CCCNc1ccnc2cc(Cl)ccc12 (stereo not given), O=C(NCC1CCCO1)c1cnc(NCCCn2ccnc2)nc1NCCc1ccccc1 (stereo not given), Cc1cc(C)nc(N=C(N)Nc2ccccc2O)n1, Oc1ccc(-c2nc3ccccc3s2)cc1CN1CCCCC1, O=C1CSC(=S)N1c1cccc(Cl)c1, CC[C@@H]1CCC[C@H](C)CC[C@@H](O[C@@H]2O[C@@H](C)[C@@H](O)[C@@H](N)[C@H]2O)[C@H](CC)CCCNC1=O, CN(CCCNc1nc2ccccc2c2nc(-c3cccnc3)nn12)Cc1ccccc1, O=C(Cc1ccccc1)NCc1ccc(Nc2c(-c3cccnc3)nc3ccccn23)cc1, CCCCCCCSc1c(O)c2ccc(Cl)cc2[nH]c1=O, COc1ccc(Nc2ncnc3[nH]c(-c4cccc([N+](=O)[O-])c4)cc23)cc1, C1CCC(CN2CCc3nc(N4CCCCC4)sc3C2)CC1, CC(=O)N(C1=C(N(C)C)C(=O)c2ccccc2C1=O)c1cccc(O)c1, Oc1ccc(Br)cc1C=NNc1nc2ccccc2[nH]1, CCCOC(=O)C1=C(C)NC2=C(C(=O)CC(c3ccc(OC)c(OC)c3)C2)C1c1ccccc1C (stereo not given), CN(C=Cc1sc2ccc3ccccc3c2[n+]1C)c1ccccc1, Oc1ccc(-c2cncnc2)cc1CNC1CCN(Cc2ccccc2)CC1, CC(C)CN(CC(=O)N1CCC(Nc2nsc3ccccc23)C1)S(C)(=O)=O (stereo not given), COc1ccc2[nH]c(-c3ccccc3)cc(=O)c2c1, COc1ccc(Nc2nc(Nc3ccc(OC)cc3)c3ccccc3n2)cc1, CC(=O)Nc1ccc(C2NC(=O)NC3=Nc4ccccc4SC(c4ccccc4)=C32)cc1 (stereo not given), Cc1cccc(CSc2nnc(C(Cc3ccccc3)NC(=O)C3CCCCC3)n2-c2ccc(Cl)cc2Cl)c1 (stereo not given), Cc1cc(Nc2ccc(C)c(F)c2)n2nc(C)nc2n1, CCN1CCN(c2nc3ccccn3c(=O)c2C=C2SC(=S)N(C(C)C)C2=O)CC1, CCOc1ccccc1C=NNc1nc(Nc2ccccc2)nc(Nc2ccccc2)n1, Cc1cc(C)nc(NNc2c([N+](=O)[O-])cccc2[N+](=O)[O-])n1, O=c1c(NCc2ccco2)nc2cc(Cl)ccc2n1CCNc1ncc(C(F)(F)F)cc1Cl, Cn1c(=O)n(C)c2cc(NC(=O)CCl)ccc21, Oc1ccccc1-c1nc2ncccn2c1Nc1cccc(C(F)(F)F)c1, Cc1cc2cc3c(cc2c(C)n1)c1ccccc1n3C, Cc1ccc(N=C2NC(=O)C(=Cc3ccc(N(C)C)cc3)S2)cc1, c1ccc(CN2CCC(NCc3c[nH]c4ccccc34)CC2)cc1, Cc1ccccc1S(=O)Cc1ccc(C(=O)N2CCN(c3ccccn3)CC2)o1 (stereo not given), CCN1C(=Cc2ccc3cc(C)ccc3[n+]2C)C=Cc2cc(C)ccc21, O=C(NCc1ccccc1)c1cnc(NCCCn2ccnc2)nc1NCCc1ccccc1, N#Cc1ccccc1Cn1nc(-c2cccnc2)oc1=O, Clc1ccc(-c2c[n+](Cc3ccc(Cl)c(Cl)c3)c3n2CCC3)cc1, c1ccc(Cn2c(N=Nc3c(Nc4ccccc4)ccc4ccccc34)nc3ccccc32)cc1, COC(=O)c1c(-c2c(F)cccc2Cl)noc1/C=C/Nc1ccccc1, CCCN(CCC)C(=O)Cn1ccc(=N)c2ccccc21, O=C1N(Cc2cc3ccccc3s2)CC2CN(Cc3ccccc3)CCN12 (stereo not given), O=C1N(Cc2cc3ccccc3s2)CC2CN(Cc3ccoc3)CCN12 (stereo not given)
